# Most compounds without a hit are left out; they make up all but 3.7% or so of the library.
# PfHsp90 yeast 2 – growth inhibition of PfHsp90-expressing yeast, primary screen, antimalarial PfHsp90 inhibitor project, S. cerevisiae, BacTiter-Glo luminescence, single point, set 2 | BacTiter-Glo ATP, 48 h; yeast lacking PDR1 and PDR3 efflux regulators | inhibition, % at 9.4 µM | 0.32% of 310,000 active | AID 504621, 2011;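 active = every replicate shows inhibition above about 80%, whatever the replicate mean, limit read from the data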
# NLRP3 yeast inh – NALP3 inflammasome inhibitors in reconstituted yeast, primary screen, luminescence, uHTS | Yeast reconstituted NLRP3/ASC/caspase-1, beta-gal luminescence, 24 h | inhibition, % at 10 µM | 0.39% of 330,000 active | AID 2825, 2010;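 active = inhibition of 50% or more; inactive = inhibition below 50%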
# tim10-1 inh – growth inhibitors of tim10-1 mutant yeast, primary screen, luminescence, uHTS | S. cerevisiae tim10-1 ts strain growth, BacTiter-Glo, 24 h | inhibition, % at 20 µM | 2.2% of 330,000 active;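 active = inhibition of at least 40%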;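 note: mutant grown at 25 °C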
# tim23-1 inh – growth inhibitors of tim23-1 mutant yeast, primary screen, luminescence, uHTS; S. cerevisiae tim23-1 growth, BacTiter-Glo luminescence, 24 h; inhibition, % at 20 µM; 1.3% of 330,000 active; AID 463212, 2010;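 active = growth inhibition of the mutant yeast at or above 50%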;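 note: temperature-sensitive mutant grown at 25 °C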
# TIM10 inh – growth inhibitors of isogenic TIM10 control yeast, primary screen, counter-screen for tim10-1 yeast inhibitor project, luminescence, uHTS; S. cerevisiae TIM10 strain growth, BacTiter-Glo luminescence, 24 h; inhibition, % at 10 µM; 1.4% of 330,000 active;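 active = inhibition of 40% or more at the single tested concentration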;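 note: wild-type TIM10 isogenic control strain grown at permissive 25 °C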
# tim10 confirm – growth inhibitors of wild-type TIM10 yeast, confirmation, counter-screen for tim10-1 synthetic lethality project, single concentration, luminescence, S. cerevisiae. shares compounds with TIM10 inh. S. cerevisiae tim10 strain growth, BacTiter-Glo luminescence, 24 h. inhibition, % at 10 µM. 63% of 4,600 active;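 active = inhibition of yeast growth at or above a set limit in either of two replicates at 10 µM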; note: this counterscreen used the strain with wild-type TIM10
# tim23-1 confirm – tim23-1 mutant yeast growth inhibitors, confirmation, luminescence, single concentration. shares compounds with tim23-1 inh. S. cerevisiae tim23-1 growth, BacTiter-Glo luminescence, 24 h. inhibition, % at 20 µM. 83% of 4,400 active. AID 463218, 2010;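 active = inhibition above about 39% in either of two replicate wells at 20 µM, limit read from the data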;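 note: temperature-sensitive tim23-1 mutant grown at 25 °C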
# Numbers stand for hits; n = inactive; x = no result given.
SMILES,PfHsp90 yeast 2,NLRP3 yeast inh,tim10-1 inh,tim23-1 inh,TIM10 inh,tim10 confirm,tim23-1 confirm
O=Cc1ccccc1OCCCOc1cccc2cccnc12,n,n,n,76,49,52,79
c1ccc(N/N=C(\Cc2nc3ccccc3[nH]2)c2ccccc2)cc1,n,n,n,58,48,n,60
Nc1c(C(=O)Nc2ccccc2)sc2nc(-c3ccco3)ccc12,x,n,n,64,67,63,85
COc1ccc(OC)c(N/C=C/C(=O)c2ccccc2)c1,n,n,n,62,44,n,83
CCCCCCCn1c2c(c(=N)c3ccccc31)CCC2,n,n,n,n,n,x,x
O=C(/C=C/Sc1ccccc1)c1ccccc1,n,n,n,66,59,65,81
COc1ccc2cc3cc(C(=O)N4CCCCCC4)oc3nc2c1,n,n,n,n,n,x,x
CCOC(=O)c1ccc(NNC(=O)CC)c([N+](=O)[O-])c1,n,n,n,n,n,x,x
O=[N+]([O-])c1ccc(NN=Cc2ccccc2)nc1,n,x,x,x,x,x,x
Cc1nn(Cc2c(Cl)cccc2Cl)c(C)c1NC(=O)c1sc2ccccc2c1Cl,n,n,n,n,n,x,x
N#CC1=C(c2ccccc2)/C(=C/c2ccccc2)OC1=O,n,n,n,61,44,52,59
Cc1ccc(/C(N)=N/OC(=O)c2ccc(C)cc2Cl)cc1,n,n,n,80,82,89,n
CCCn1nnc(NC(=O)c2ccc(-c3cccc(Cl)c3)o2)n1,n,n,n,69,51,32,74
CN(C)S(=O)(=O)c1cccc(NC(=S)NC2CCCCC2)c1,x,n,n,n,n,x,x
O=C(Nc1cc(Cl)cc(Cl)c1)N1CCCC1,n,n,n,54,48,n,46
Cc1cc(C)c(C(=O)/C=C/c2ccc3c(c2)OCO3)c(=O)[nH]1,n,n,n,n,n,x,x
Cc1nn2c(NCc3ccccn3)c3c(nc2c1-c1ccccc1)CCC3,x,n,n,56,55,52,57
N/C(=N\OC(=O)c1ccc(Cl)cc1Cl)c1ccc(Cl)cc1,n,n,n,82,79,85,67
Cc1ccccc1OCC(=O)O/N=C(\N)Cc1ccc(Cl)cc1,n,n,n,82,84,79,60
CCN(CC)c1ccc(/C=N/NC(=O)c2c(Cl)cnn2C)c(O)c1,n,n,n,67,58,n,62
Cc1cccc(/C(N)=N/OC(=O)Cc2ccccc2)c1,n,n,n,n,n,x,x
Cc1ccc(CNS(=O)(=O)c2ccc3c(c2)OCCO3)cc1,n,n,n,56,41,42,46
Cc1ccc2nc(-c3ccncc3)cc(-c3ccccc3)c2c1,n,n,n,n,n,x,x
COc1cc(NC(=O)CCC(=O)N2CCN(S(=O)(=O)c3ccc(C)cc3)CC2)cc(OC)c1,n,x,x,x,x,x,x
CN1CCc2cc3c(c4c2[C@H]1[C@H](O)c1ccccc1-4)OCO3,n,n,n,58,53,68,63
SMILES,PfHsp90 yeast 2,NLRP3 yeast inh,tim10-1 inh,tim23-1 inh,TIM10 inh,tim10 confirm,tim23-1 confirm
Cc1ccc(/C=C(\C#N)C(=O)N2CCCC2)c(C)c1,n,n,n,52,45,39,50
O=C(Nc1cc(-c2nc3ncccc3o2)ccc1Cl)c1ccc([N+](=O)[O-])o1,n,n,n,86,43,n,86
FC(F)(F)c1cccc(NC(=S)NNC(=S)Nc2ccc(Cl)cc2)c1,x,n,n,65,59,73,n
CCC(C)c1ccc(NC(=O)c2cccs2)cc1 (stereo not drawn),n,n,n,72,52,45,73
c1ccc(NCc2nc3ccccc3n2CCOc2ccccc2)cc1,n,n,n,52,43,50,52
Cc1ccc(Cn2c(O)c(N=O)c3ccccc32)cc1,n,n,n,n,n,x,x
COc1cc(NC(=O)c2ccccc2)c(OC)cc1NC(=O)Cc1ccc(C)cc1,n,n,n,n,n,x,x
COc1ccc(C2=CC(=O)C[C@H](COCc3ccccc3)N(C(=O)OC(C)(C)C)O2)cc1,n,x,x,x,x,x,x
COc1cc(Br)c(/C=C/c2ccc3cccc(O)c3n2)cc1OC,n,n,n,n,n,x,x
O=C(OCc1cc(=O)n2ccsc2n1)c1ccccc1NCCO,n,n,n,n,n,x,x
CCOc1ccc(C2=NNC(c3cccs3)=Nc3ccc(OC)cc32)cc1,n,n,n,64,55,43,70
COC(=O)c1ccc(NC2=C(Cl)C(=O)OC2OC(=O)c2ccccc2)cc1 (stereo not drawn),n,n,n,50,41,n,43
Cc1ccc(S(=O)(=O)N2CCCC2C(=O)NCc2ccccc2Cl)cc1 (stereo not drawn),n,n,n,n,n,x,x
CCc1sc(C(=O)Nc2ccc3c(c2)OCCO3)cc1Br,n,n,n,79,54,47,85
COc1ccc2cc3cc(C(=O)NCc4cccs4)oc3nc2c1,x,n,n,n,n,x,x
N/C(CC1CC1(Cl)Cl)=N\OC(=O)c1ccccc1 (stereo not drawn),n,n,n,80,52,66,73
COc1ccc(Oc2nc(-c3ccccn3)ncc2OC)cc1,n,n,n,n,n,x,x
CCCC(=O)Nc1nc2ccc(C(=O)OCC)cc2s1,n,n,n,n,n,x,x
COC(=O)Cc1ccc(NC(=S)NCCSc2ccc(Cl)cc2)cc1,n,n,n,50,44,42,43
CN(C(=O)c1cccc(NC(=O)Cc2ccc(NC(=O)C3CCCN(C(=O)CCc4ccccc4)C3)cc2)c1)C1CCC1 (stereo not drawn),n,x,x,x,x,x,x
C=CCc1cccc(/C=N/NC(=O)CNc2ccccc2)c1O,n,n,n,n,n,x,x
N#C/C(=C\c1ccc(N2CCOCC2)o1)c1nc2ccccc2[nH]1,n,n,n,54,42,31,74
Cc1nn(CC(=O)NCCc2cccs2)c(=O)c2cc3ccccc3n12,n,n,n,n,n,x,x
Cc1cccc(CCNC(=O)c2oc3c(C)c(C)ccc3c2C)n1,n,n,n,n,n,x,x
O=C(CNC(=S)NC(=O)c1cccs1)c1ccccc1,n,n,n,63,44,n,67
Cc1ccccc1S(=O)(=O)Oc1ccc2ccc(O)cc2c1,n,n,n,n,n,x,x

# Screens (PubChem BioAssay)
